Bioassay records (PubChem)
Shown are actives, neighbours in structure and some others; about 1.6% of the full set was active somewhere.
KCNQ2 enhance = KCNQ2 (rat) channel potentiation; B-score at 10 µM; 0.54% of 310,000 active; CHO-K1 KCNQ2, FluxOR thallium flux fluorescence; hits give high values; O88943;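 active means fluorescence ratio B-score at least 3 SD of library B-scores, with initial fluorescence B-score within 3 of them, cut at about 5.3 in these data; same plate scores as AID 2156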;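 further: B-score of peak minus minimum over baseline fluorescence ratio after K+ and Tl+ stimulus; positive B-score means potentiation of KCNQ2 with more thallium influx and brighter signal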
Target sequence (O88943 whole entry, looked up): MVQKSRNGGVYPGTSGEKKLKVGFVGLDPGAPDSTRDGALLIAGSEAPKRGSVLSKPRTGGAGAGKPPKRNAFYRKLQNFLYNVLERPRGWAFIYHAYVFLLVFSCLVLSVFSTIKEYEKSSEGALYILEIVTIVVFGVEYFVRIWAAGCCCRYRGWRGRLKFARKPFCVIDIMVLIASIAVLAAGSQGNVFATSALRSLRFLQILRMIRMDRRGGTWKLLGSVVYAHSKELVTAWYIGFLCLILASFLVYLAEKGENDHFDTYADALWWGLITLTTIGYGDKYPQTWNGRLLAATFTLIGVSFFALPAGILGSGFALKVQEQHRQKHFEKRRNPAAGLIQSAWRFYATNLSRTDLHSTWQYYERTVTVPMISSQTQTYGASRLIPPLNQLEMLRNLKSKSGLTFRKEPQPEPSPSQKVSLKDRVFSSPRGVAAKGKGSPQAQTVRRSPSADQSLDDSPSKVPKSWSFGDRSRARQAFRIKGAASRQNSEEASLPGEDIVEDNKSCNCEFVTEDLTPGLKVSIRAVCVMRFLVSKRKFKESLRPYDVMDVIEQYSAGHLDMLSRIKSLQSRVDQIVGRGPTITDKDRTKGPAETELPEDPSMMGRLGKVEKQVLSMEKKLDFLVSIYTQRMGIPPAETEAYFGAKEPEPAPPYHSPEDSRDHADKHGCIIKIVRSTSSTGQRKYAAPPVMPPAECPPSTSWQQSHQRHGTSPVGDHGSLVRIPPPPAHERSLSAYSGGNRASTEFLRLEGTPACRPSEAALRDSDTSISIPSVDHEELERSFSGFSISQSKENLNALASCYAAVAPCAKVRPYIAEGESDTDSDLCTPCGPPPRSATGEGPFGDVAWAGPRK
KCNQ2 inh = blocks the rat KCNQ2 potassium channel. 1.1% of 310,000 active. B-score at 10 µM. O88943. CHO-K1 KCNQ2, FluxOR thallium flux, 20 min; hits give low values;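 active means fluorescence ratio B-score at most minus 3 library SDs, with starting brightness B-score within 2 library SDs, cut at about -5.5 in these data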
Hits are given with their value.

Results for CS(=O)(=O)c1ccc(C(=O)Nc2ccc(S(=O)(=O)N3CCCCC3)cc2)cc1 ?
KCNQ2 enhance: inactive; KCNQ2 inh: inactive

Results for Cc1ccc(N2CCN(S(=O)(=O)c3ccc4oc(=O)ccc4c3)CC2)c(C)c1 ?
KCNQ2 enhance: inactive; KCNQ2 inh: inactive

What do the screens show for `Cc1nn2c(N3CCOCC3)cc(C(C)C)nc2c1-c1ccccc1`?
KCNQ2 inh: inactive

How did COc1ccc(NC(=O)CN(C)C(=O)/C=C/c2cn(-c3ccccc3)nc2-c2ccc(C)cc2)cc1 do in these assays?
KCNQ2 inh: inactive

Results for FC(F)(F)c1cnc(Oc2ccc(-c3nnco3)cc2)c(Cl)c1 ?
KCNQ2 inh: inactive

How did O=C(CN1CCN(c2ccccn2)CC1)Nc1cccc(Cl)c1Cl do in these assays?
KCNQ2 enhance: inactive; KCNQ2 inh: -7.24

Results for Cc1ccccc1-c1nc(C(=O)NCC2CCCO2)cc2c1[nH]c1ccccc12 (stereo not drawn) ?
KCNQ2 inh: inactive

How did Cc1cccc(-c2noc(CN(C(=O)C34CC5CC(CC(C5)C3)C4)C(C)C)n2)c1 do in these assays?
KCNQ2 enhance: inactive; KCNQ2 inh: -5.7

Results for COc1ccccc1N(C(=O)c1snc(C(N)=O)c1N)C(C(=O)NC1CCCC1)c1ccc2ncccc2c1 (stereo not drawn) ?
KCNQ2 enhance: inactive; KCNQ2 inh: inactive

Results for CCCCCC(=O)Nc1cccc2ccccc12 ?
KCNQ2 enhance: 5.7; KCNQ2 inh: inactive

Results for CC(C)n1ncc(N2CCOCC2)c(Cl)c1=O ?
KCNQ2 enhance: inactive; KCNQ2 inh: inactive

Results for CN1CCCC(OC(=O)c2ccccc2Br)C1 (stereo not drawn) ?
KCNQ2 enhance: inactive; KCNQ2 inh: inactive

What do the screens show for `CCOC(=O)C1=C(N)OC2=C(C(=O)CC(C)(C)C2)C1C1CCCCC1` (stereo not drawn)?
KCNQ2 enhance: inactive; KCNQ2 inh: -7.5

Results for CCOc1ccc2nc(N3C(=O)/C(=C/c4ccc(Cl)cc4)NC3=S)sc2c1 ?
KCNQ2 enhance: 15; KCNQ2 inh: inactive

How did COc1ccc(C(=O)CCN2CCN(c3ccccc3F)CC2)cc1 do in these assays?
KCNQ2 inh: inactive

What do the screens show for `O=C(Nc1ccccc1)c1c2c(nc3ccccc13)CCCC2`?
KCNQ2 enhance: inactive; KCNQ2 inh: -8.2

How did CCn1c(NCc2c[nH]c3ccccc23)nc2ccccc21 do in these assays?
KCNQ2 enhance: inactive; KCNQ2 inh: -6.5

How did O=[N+]([O-])c1ccccc1S(=O)(=O)N1CCCc2ccccc21 do in these assays?
KCNQ2 inh: inactive

How did COc1ccccc1C(=O)NCC(=O)NCC1(N2CCCCC2)CCCCC1 do in these assays?
KCNQ2 inh: inactive

What do the screens show for `Cc1ccc(SCCNC(=S)Nc2ccc(C)cc2C)cc1`?
KCNQ2 enhance: 7; KCNQ2 inh: inactive

Results for COC(=O)CNC(c1ccccc1)c1cc(Br)ccc1NC(=O)OCc1ccccc1 (stereo not drawn) ?
KCNQ2 enhance: inactive; KCNQ2 inh: -7.4

Results for Fc1cccc(-c2cc3nc4c(c(N5CCC6(CC5)OCCO6)n3n2)CCCC4)c1 ?
KCNQ2 enhance: inactive; KCNQ2 inh: -6.6

Results for O=c1[nH]cc(N=Cc2cc([N+](=O)[O-])ccc2O)c(=O)[nH]1 ?
KCNQ2 inh: inactive

How did Cc1onc(-c2ccccc2Cl)c1C(=O)NCC(=O)O do in these assays?
KCNQ2 enhance: inactive; KCNQ2 inh: inactive

Results for CCOc1ccccc1NC(=O)CSc1nnnn1C1CCCC1 ?
KCNQ2 inh: inactive

Results for CCCCN(C(=O)c1oc2ccc(OCC)cc2c1C)c1c(N)n(CC(C)C)c(=O)[nH]c1=O ?
KCNQ2 enhance: inactive; KCNQ2 inh: inactive

Results for COc1cc(OC)cc(C(=O)Nc2ccccc2-c2nnn(CC(=O)Nc3cc(C)on3)n2)c1 ?
KCNQ2 enhance: inactive; KCNQ2 inh: inactive

How did CC(=O)CSc1nc2c(c(=O)[nH]c(=O)n2C)n1CCCc1ccccc1 do in these assays?
KCNQ2 enhance: inactive; KCNQ2 inh: inactive

What do the screens show for `C[C@H](NC(=O)c1ccc2ccccc2c1)C(=O)N1CCC2(CC1)NCCc1[nH]cnc12`?
KCNQ2 enhance: inactive; KCNQ2 inh: inactive

How did CC(C)c1ccc(C(N)=S)cc1 do in these assays?
KCNQ2 inh: inactive

What do the screens show for `Cc1ccc(CNC(=O)Cn2ccc3cc(S(=O)(=O)N4CCCCCC4)ccc32)cc1`?
KCNQ2 inh: inactive

How did CCC(C)(C)NC(=O)C1CCN(c2nc(OC)nc(OC)n2)CC1 do in these assays?
KCNQ2 enhance: inactive; KCNQ2 inh: inactive

Results for c1ccc2c(Cn3ccnc3)cccc2c1 ?
KCNQ2 inh: inactive

Results for COc1ccc(-c2oc3ccc(-c4cc(OC)c(OC)c(OC)c4)cc3c2C#Cc2ccsc2)cc1 ?
KCNQ2 enhance: inactive; KCNQ2 inh: inactive

Results for CC(C)=N/N=C1/NC(=O)C(CC(=O)Nc2cc(Cl)ccc2C)S1 (stereo not drawn) ?
KCNQ2 enhance: 5.8; KCNQ2 inh: inactive

What do the screens show for `O=C(Cn1nc(C(F)F)cc1C1CC1)N1CCCC1`?
KCNQ2 enhance: inactive; KCNQ2 inh: inactive

What do the screens show for `COc1ccccc1NC(=O)CNC(c1ccccc1)c1ccccc1`?
KCNQ2 enhance: inactive; KCNQ2 inh: -6.07

How did N#CC(C(=O)NC1CCCCC1)c1nc2ccccc2nc1N1CCN(c2ccc(F)cc2)CC1 (stereo not drawn) do in these assays?
KCNQ2 enhance: inactive; KCNQ2 inh: -5.8

What do the screens show for `COc1ccc(CNCC(O)(c2ccc(Cl)cc2)c2ccc(Cl)cc2)cc1OC`?
KCNQ2 inh: inactive

Results for CC(C)Cn1cc(C(=O)N2CCN(c3ccccn3)CC2)c2c3ccccc3n(C)c2c1=O ?
KCNQ2 enhance: inactive; KCNQ2 inh: -5.7

How did CC(CCc1ccccc1)NC(=S)NC1CCCCC1 (stereo not drawn) do in these assays?
KCNQ2 inh: inactive

How did N/C(CC1CC1(Cl)Cl)=N\OC(=O)c1ccccc1 (stereo not drawn) do in these assays?
KCNQ2 enhance: inactive; KCNQ2 inh: -8.6

How did Cc1ccccc1Cn1ccc(-c2ccc3c(c2)OCO3)n1 do in these assays?
KCNQ2 enhance: inactive; KCNQ2 inh: -6.7

What do the screens show for `COc1ccc(Nc2ncnc3ccccc23)cc1`?
KCNQ2 enhance: inactive; KCNQ2 inh: inactive

What do the screens show for `O=C(N1CCOCC1)N1c2ccccc2Sc2ccccc21`?
KCNQ2 inh: inactive

Results for Cn1c(=O)c2sccc2n(Cc2ccccc2)c1=O ?
KCNQ2 enhance: inactive; KCNQ2 inh: inactive

How did CC(=O)Nc1ccc(S(=O)(=O)NCc2nc(-c3ccc(C)cc3)no2)cc1 do in these assays?
KCNQ2 enhance: inactive; KCNQ2 inh: inactive

What do the screens show for `CCN(CC)c1ccc(NC(=O)CSc2ccsc2[N+](=O)[O-])c(C)c1`?
KCNQ2 enhance: 5.5; KCNQ2 inh: inactive

What do the screens show for `CCN(CC)C(=O)C(=O)c1cn(CCOc2ccccc2)c2ccccc12`?
KCNQ2 enhance: inactive; KCNQ2 inh: -7.3
